# High-throughput results from PubChem BioAssay.
# This is a sample that favours compounds with a hit; in the whole collection about 2.9% have one here.
# H9c2 protect – cardioprotection against H2O2-induced cell death, primary screen, uHTS, H9c2 cells, ATPLite luminescence; protection from H2O2 cell death, % at 20 µM; H9c2 cardiomyocytes, H2O2 injury protection, 2 h; 360,000 tested, 0.63% active;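 active = compounds giving at least 50% protection of heart cells from peroxide-induced death in the single-dose screen, raw or plate-pattern-corrected value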;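 also: 0% = DMSO wells with peroxide and 100% = DMSO wells without peroxide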
# APOBEC3G inh – APOBEC3G DNA deaminase inhibitors, primary screen, biochemical, fluorescence, single-stranded DNA substrate, uHTS. recombinant A3G, ssDNA deamination FAM/TAMRA fluorescence. inhibition, % at 20 µM. 330,000 tested, 0.28% active;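 active = inhibition of at least 40% at 20 µM, with no more than 30% in the related APOBEC3A deaminase screen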;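 also: plate controls were DMSO wells with A3G for no effect and wells lacking A3G enzyme for full effect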
# Target sequence (Q9HC16 whole entry, looked up): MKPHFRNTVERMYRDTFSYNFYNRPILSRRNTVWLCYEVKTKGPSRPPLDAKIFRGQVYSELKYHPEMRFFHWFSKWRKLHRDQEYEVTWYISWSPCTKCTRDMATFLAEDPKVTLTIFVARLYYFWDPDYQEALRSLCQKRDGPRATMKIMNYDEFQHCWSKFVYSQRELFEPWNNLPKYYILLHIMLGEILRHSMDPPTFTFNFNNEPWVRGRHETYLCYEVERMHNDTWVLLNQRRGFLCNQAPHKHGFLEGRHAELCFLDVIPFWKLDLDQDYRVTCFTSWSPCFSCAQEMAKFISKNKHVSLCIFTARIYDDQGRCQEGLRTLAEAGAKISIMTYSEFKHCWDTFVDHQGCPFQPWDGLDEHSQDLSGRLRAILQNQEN
# A3A deaminase – APOBEC3A ssDNA deaminase inhibitors, primary screen, selectivity assay for APOBEC3G inhibitor project, biochemical, FAM/TAMRA oligo cleavage fluorescence. DNA dC->dU-editing enzyme APOBEC-3A (Homo sapiens), P31941. recombinant A3A, FAM/TAMRA ssDNA deamination fluorescence. inhibition, % at 20 µM. 330,000 tested, 0.41% active;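 active = at least 40% inhibition at 20 µM here, with at most 30% in a related deaminase screen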;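 also: plate controls were A3A with DMSO for no effect and wells lacking A3A enzyme for full effect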
# Target sequence (P31941 whole entry, looked up): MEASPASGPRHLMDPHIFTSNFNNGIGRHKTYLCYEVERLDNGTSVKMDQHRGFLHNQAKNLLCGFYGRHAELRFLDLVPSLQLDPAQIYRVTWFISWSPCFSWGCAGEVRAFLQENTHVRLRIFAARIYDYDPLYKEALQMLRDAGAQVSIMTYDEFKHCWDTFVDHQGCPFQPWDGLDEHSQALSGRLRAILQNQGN
# NadD block – inhibitors of S. aureus NadD, primary screen, biochemical, colorimetric, uHTS. inhibition, % at 20 µM. Nicotinate-nucleotide adenylyltransferase NadD (Staphylococcus aureus N315). purified NadD enzyme, colorimetric absorbance read-out. 360,000 tested, 0.78% active; in the data active = inhibition above about 26%
# TAG inh – inhibitors of triacylglycerol accumulation, primary screen, cell-based, uHTS, fluorescence, H9c2; H9c2 cells, Nile Red lipid (TAG) fluorescence; cells loaded with 200 µM oleic acid; inhibition, % at 12.5 µM; 230,000 tested, 0.66% active; AID 651582, 2012;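 active = pattern-corrected inhibition of lipid staining of at least 50% with the nuclear-stain viability signal not falling by more than 50%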;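 also: 0% = DMSO wells and 100% = triacsin C control wells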
# PfG6PD inh – PfG6PD enzyme inhibitors, primary screen, biochemical, fluorescence intensity, uHTS. inhibition, % at 20 µM. PfGluPho enzyme, NADPH resazurin-diaphorase fluorescence. AID 504690, 2011. glucose-6-phosphate dehydrogenase-6-phosphogluconolactonase (Plasmodium falciparum 3D7). 350,000 tested, 0.78% active;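 active = inhibition reaching at least a set limit at 20 µM in the primary screen, cut at about 59% in these data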;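 also: 0% = DMSO wells with substrate and 100% = DMSO wells lacking glucose-6-phosphate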
# PfG6PD confirm – PfG6PD inhibitors, hit retest, confirmation, biochemical, fluorescence intensity, single concentration. shares compounds with PfG6PD inh. recombinant PfGluPho, NADPH-diaphorase-resazurin fluorescence. inhibition, % at 20 µM. 2,400 tested, 34% active. AID 504753, 2011;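 active = inhibition of at least 50% at 20 µM in any single replicate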;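 also: 0% = DMSO with substrate and 100% = DMSO lacking glucose-6-phosphate substrate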
# Diaph ctr 10uM – diaphorase inhibitors and chemical oxidizers, confirmation, counter-screen for P. falciparum G6PD inhibitor project, biochemical, fluorescence intensity, 10 µM NADPH. shares compounds with PfG6PD inh. diaphorase-coupled resazurin reduction, NADPH 10 uM. inhibition, % at 20 µM. 820 tested, 39% active. AID 504862, 2011;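 active = average inhibition reaching 50% or more with the compound at 20 µM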;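 also: resorufin red fluorescence formed as diaphorase reduces resazurin using NADPH; 0% = DMSO with enzyme and 100% = DMSO without enzyme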
# Diaphorase 30uM – diaphorase inhibitors and chemical oxidizers, confirmation, counter-screen for P. falciparum G6PD inhibitor project, biochemical, fluorescence intensity, 30 µM NADPH. shares compounds with PfG6PD inh. Diaphorase/resazurin coupled assay, resorufin fluorescence. 820 tested, 29% active. inhibition, % at 20 µM. AID 504863, 2011;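 active = inhibition averaging 50% or more, tested at 20 µM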;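 also: 0% = DMSO with enzyme and 100% = DMSO wells lacking diaphorase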
# Starred values were filed as active, the others as inactive; / = not tested or not shown.
SMILES,H9c2 protect,APOBEC3G inh,A3A deaminase,NadD block,TAG inh,PfG6PD inh,PfG6PD confirm,others
Cc1ccc(N(CC(=O)Nc2ccc3c(c2)OCCO3)S(C)(=O)=O)cc1,-8,0,2,-7,2,5,/,
Cc1ccc(S(=O)(=O)NC(=O)C2(C)CCN2C(=O)Cc2cc(F)ccc2F)nc1 (stereo unspecified),7,/,/,-4,9,/,/,
OCCN1CCN(C(=S)c2ccc(Cl)c(Cl)c2)CC1,-5,38,0,-1,-18,64*,53*,Diaph ctr 10uM=-13;Diaphorase 30uM=-1
Cc1cc(C(=O)Nc2ccccc2C(=O)O)ccc1NC(=O)COc1ccccc1Cl,5,/,/,14,-18,-29,/,
Cc1cccc(-n2ncc3c(NC4CCCCC4)ncnc32)c1,-27,-6,-6,-3,-6,66*,7,
CCc1ccc(CN2CCCC(C(=O)Nc3ccccc3-c3ccc(OC)cc3)C2)o1 (stereo unspecified),-2,-2,-4,-4,/,15,/,
CCc1ccc(NC(=O)C(C)OC(=O)C2CCN(c3ccc(C(F)(F)F)cn3)CC2)cc1 (stereo unspecified),-5,-8,0,-4,4,2,/,
COc1ccc2c(c1)CCC1(C)CC(=O)C(Br)=C21 (stereo unspecified),-1,/,/,-8,-3,41,/,
Cc1ccc(Nc2nc(-c3ccc(S(=O)(=O)N4CCOCC4)cc3)cs2)cc1,-20,-5,-3,10,/,59,42,
CN1CCc2cccc3c2C1Cc1ccc(O)c(O)c1-3 (stereo unspecified),21,40,-6,3,-1,64*,46,
CN(C)Cc1cc(C(C)(C)C)cc(C(C)(C)C)c1O,-4,-3,-3,-6,10,-14,/,
CC(Sc1nc2c(cc1C#N)CCCCC2)C(=O)O (stereo unspecified),/,-8,-4,/,/,-9,/,
Cc1ccc(NC(=O)COC(=O)c2cc(=O)c3cc(F)ccc3o2)cc1,7,-10,2,-1,-1,6,/,
CN(c1ccc(C(=O)Nc2cccc(O)c2)cc1)S(=O)(=O)c1ccccc1,-2,-7,-6,2,0,59*,-2,
N#CC1=C2SCN(Cc3ccccc3)CN2C(=O)CC1c1ccccc1F (stereo unspecified),-3,-2,-3,4,4,61*,26,
COc1ccccc1NC(=S)N1CCC(c2nc3cc(C)c(C)cc3[nH]2)CC1,4,-3,3,3,/,-2,/,
CN(C)c1ccc(C(=S)NCc2ccco2)cc1,-7,15,-1,1,-37,63*,3,
CCCn1c(=O)n(C)c(=O)c2c(SCC(=O)NCC(c3ccccc3)N(C)C)nc(CC(C)C)nc21 (stereo unspecified),3,-6,0,-6,7,-3,/,
CCn1c(C)nc2cc(C(=O)OC(C(F)(F)C(F)F)C(F)(F)C(F)F)ccc21,-25,2,4,-11,/,61*,15,
O=C1C(c2ccccc2)=[N+]([O-])c2ccccc21,-33,-6,-1,1,-11,61*,12,
CC1=C(n2nnc([N+](=O)[O-])n2)C(c2cccnc2)C(C#N)=C(N)O1 (stereo unspecified),-6,-11,-3,-2,-2,84*,79*,Diaph ctr 10uM=48;Diaphorase 30uM=49
Oc1ccc(NCc2ccc(OCc3ccccc3)cc2)cc1,-9,/,/,-7,/,66*,26,
CCN(CC)c1ccc(C(=C2C=CC(=[N+](CC)CC)C=C2)c2ccccc2)cc1,-21,/,/,1,141,100*,68*,Diaph ctr 10uM=-4;Diaphorase 30uM=5
Cc1ccc(N2CC(c3nc4ccccc4n3C)CC2=O)cc1C (stereo unspecified),6,10,33,3,2,0,/,
Cc1cccc(N/N=C/c2ccc(O)c(O)c2O)c1,34,1,8,1,-1,84*,44,
SMILES,H9c2 protect,APOBEC3G inh,A3A deaminase,NadD block,TAG inh,PfG6PD inh,PfG6PD confirm,others
Cc1ccc(-c2cc(C(=O)N3CCN(c4ncccn4)CC3)c3cc(Br)ccc3n2)o1,-13,-3,4,23,-7,62*,-11,
CCn1ncc(-c2csc(N)n2)c1C,1,-3,-1,-2,-3,18,/,
COc1ccc(OCC(=O)OCC(=O)NCC2CCCCC2)cc1,-2,-6,0,-5,1,-2,/,
Clc1ccc(C2=Nn3c(Cn4nnc5ccccc54)nnc3SC2)cc1,7,28,-4,-2,-2,63*,46,
Fc1ccc(-c2nc3n(n2)Cc2ccccc2-3)cc1,-22,1,2,-6,/,45,/,
COc1cc(C(=O)NCC(=O)N/N=C(/C)c2cccs2)cc(OC)c1OC,-3,3,-4,-8,/,3,/,
O=C(NCCN1C(=O)S/C(=C\c2ccc(Cl)c(Cl)c2)C1=O)C1COc2ccccc2O1 (stereo unspecified),-15,-3,9,16,21,20,/,
COc1cccc(-c2c(C(=O)N/N=C/c3ccc(C)o3)nnn2-c2nonc2N)c1,9,-2,-5,5,/,66*,56*,Diaph ctr 10uM=27;Diaphorase 30uM=19
S=C(NCc1ccco1)NCc1ccco1,-3,/,/,-4,-16,79*,39,
O=C(Nc1ccc(OCC(F)(F)C(F)F)c(C(F)(F)F)c1)c1ccc(Cl)cc1,-29,1,2,-8,40,86*,-2,
CC(=O)c1cccc(NC(=O)c2ccc(N(C)S(=O)(=O)c3ccc(C)cc3)cc2)c1,14,-7,-8,-15,6,63*,12,
COc1ccc(NC(=O)c2ccc3[nH]c(C)c(C)c3c2)cc1,-2,-2,-2,-2,/,68*,28,
Cc1cc(C)cc(C(=O)Nc2ccc(NC(=O)Cc3ccccc3)cc2)c1,-9,3,4,-5,23,-10,/,
N#Cc1ccc(NC(=O)CSc2nc3[nH]c(=O)cc(O)c3s2)cc1,0,-5,-6,-2,10,-15,/,
